Screening data from PubChem BioAssay.
An excerpt weighted towards active compounds, which were near 27% of everything screened.
CYP2C19 act = cytochrome P450 2C19 (human) activation; 96,000 tested, under 10 active; AID 1025; P33261; recombinant CYP2C19, luciferin-H EGE luminescence; active compounds read high; 0 = fully inhibited enzyme, 1 = untreated enzyme; activation factor at 5 µM;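 active = activation factor of at least 2 at 5 µM in the primary screen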
CYP2C9 inh = inhibitors of human CYP2C9; inhibition, % at 5 µM; P11712; actives 20% (n = 96,000); AID 777; CYP2C9 Supersomes, luciferin-H conversion, luminescence;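 active = blocking of liver enzyme CYP2C9 beyond about 50% at 5 µM, limit read from the data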
Target sequence (P11712 whole entry, looked up): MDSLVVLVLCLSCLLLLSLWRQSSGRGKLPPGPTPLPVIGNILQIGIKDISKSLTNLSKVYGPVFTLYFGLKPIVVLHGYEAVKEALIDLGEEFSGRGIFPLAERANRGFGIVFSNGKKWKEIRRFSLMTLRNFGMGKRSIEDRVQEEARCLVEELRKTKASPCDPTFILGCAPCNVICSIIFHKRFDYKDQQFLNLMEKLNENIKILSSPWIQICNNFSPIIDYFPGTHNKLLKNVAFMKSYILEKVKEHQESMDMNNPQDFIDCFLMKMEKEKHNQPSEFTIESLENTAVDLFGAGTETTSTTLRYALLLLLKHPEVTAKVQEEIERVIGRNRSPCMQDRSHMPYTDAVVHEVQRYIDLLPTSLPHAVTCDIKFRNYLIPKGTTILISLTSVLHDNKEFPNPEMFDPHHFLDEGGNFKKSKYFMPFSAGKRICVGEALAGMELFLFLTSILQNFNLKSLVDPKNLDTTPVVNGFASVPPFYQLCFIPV
CYP2C9 activ = CYP2C9 (human) activation; recombinant CYP2C9, luciferin-H conversion, luminescence; active compounds read high; factor 1 = untreated enzyme, 0 = blocked; activation factor at 5 µM; actives 1.4% (n = 96,000); AID 1024; P11712;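 active = activation factor of 2 or more for CYP2C9 at a 5 µM dose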
CYP2C19 inh = human CYP2C19 inhibition. actives 21% (n = 96,000). inhibition, % at 5 µM. P33261. AID 778. CYP2C19 Supersomes, luciferin-H EGE luminescence, 30 min;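 active = CYP2C19 inhibition above a set limit at 5 µM in the primary screen, cut at about 50% in these data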
Cav32 inh = human Cav3.2 channel inhibition, primary screen. Cav3.2-expressing cells, Fluo-4 calcium fluorescence FDSS; active compounds read low. actives 4% (n = 100,000). B-score at 10 µM. O95180. AID 449739;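 active = single-dose well whose peak fluorescence ratio is a statistical outlier from its plate by either plate-standardised score or position-corrected B-score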
Of the large screens only hits and unclear results are named; the others gave an inactive call.

COc1ccc(-n2c(C)c(C(C)=O)c(C(C)=O)c2C)cc1OC	CYP2C19 inh 67.6
COc1ccc(C(=O)N2CCc3cc(OC)c(OC)cc3C2c2cccc([N+](=O)[O-])c2)cc1OC (stereo not given)	CYP2C9 inh 69 (no result: Cav32 inh)
COc1cc2c(cc1OC)-c1cc(Nc3ccc4c(c3)OCCO4)nc(=O)n1CC2	CYP2C9 inh 66.9
COc1cc(S(=O)(=O)N2CCOCC2)ccc1NC(=O)CSc1nnc(N)s1	none
CCS(=O)(=O)n1nc(-c2ccccc2)nc1NCc1ccco1	none (no result: CYP2C19 act, CYP2C9 inh, CYP2C9 activ, CYP2C19 inh)
CC1CCCN(S(=O)(=O)c2cc(Cl)ccc2Cl)C1 (stereo not given)	CYP2C9 activ 2.4, CYP2C19 inh 96
Cc1nnc(NC(=O)c2ccccc2F)s1	none
Cc1ccc(-c2nnn(CC(=O)N3CCCCC3)n2)c(-n2cnnn2)c1	none
COc1ccccc1NC(=O)CN1C(=O)NC(C)(C)C1=O	none
CCN(CC)C(=O)C(=O)c1cccn1-c1cccc(-n2cccc2C(=O)C(=O)N(CC)CC)c1C#N	none
CC1=C(C)CC(C(=O)NCc2ccc3c(c2)OCO3)C(C(=O)O)C1 (stereo not given)	none
Cn1cc(C(=O)NCN2CCCCC2)c2ccccc21	none (no result: Cav32 inh)
COC(=O)c1cc2ccsc2n1CC(=O)N(C)C1CCCCC1	none (no result: Cav32 inh)
N=c1n(Cc2ccccc2)c2ccccc2n1CC(O)COc1ccccc1 (stereo not given)	Cav32 inh -4.9
CC1(C)CC(=O)C=C(NCC(=O)O)C1	none
O=C(OCn1nnc2ccccc2c1=O)c1ccc2ccccc2n1	none
CCC(=O)N1CCN(c2ccccc2NC(=O)Cc2ccc(Cl)cc2)CC1	none
CCOC(=O)C1CCCN(Cc2cc(Br)ccc2OC)C1 (stereo not given)	CYP2C9 inh 63, CYP2C19 inh 79
COc1ccc(N2CCN(C(=O)CCCSc3nc4ccccc4[nH]3)CC2)cc1	none
O=C(COc1ccc(Cl)cc1)NC1CCSC1=O (stereo not given)	CYP2C19 inh 65.4
CCOC(=O)c1c(C=O)c(C)n(Cc2ccccc2)c1C	CYP2C9 inh 69.9
Cc1cc(NS(=O)(=O)c2ccc(NC(=O)C(c3ccccc3)c3ccccc3)cc2)no1	CYP2C9 inh 64.5
CC1(C)Cc2c(c(N3CCOCC3)nc3snc(NC(=O)c4ccccc4)c23)CO1	CYP2C9 inh 88
O=C(C1CCC(=O)N1Cc1ccccc1Cl)N1CCN(c2cccc(Cl)c2)CC1 (stereo not given)	none
COc1ccc(C(=O)c2c[nH]c(C(=O)NCc3cccs3)c2)cc1	none (no result: Cav32 inh)
O=C(CSc1nnc(-c2ccccc2)n1Cc1ccccc1)N1CCCC1	none
CC(C)N1CC(C(=O)O)CC1=O (stereo not given)	none
O=C(Cc1ccc(Cl)cc1)Nc1cccc(-c2nnc(-c3ccco3)o2)c1	CYP2C9 inh 77.6, CYP2C19 inh 80.4
CC1(C(=O)NC2CCCCCCC2)CCC(=O)N1Cc1cccnc1 (stereo not given)	none
COc1cc(-c2nnc(SCC#CCO)o2)cc(OC)c1OC	none
COC(C/C=C/[C@@H](O)COCc1ccccc1)OC	none (no result: CYP2C19 act, CYP2C9 inh, CYP2C9 activ, CYP2C19 inh)
CCOC(=O)N1CCC(NC(=O)C2CCCN(S(C)(=O)=O)C2)CC1 (stereo not given)	none
CN1CCN(S(=O)(=O)c2ccc3ccccc3c2)CC1	CYP2C9 activ 2.5
COc1ccc(Cl)cc1S(=O)(=O)N1CCN(C(=O)COc2ccccc2)CC1	CYP2C19 inh 62
CCOC(=O)c1c(C)[nH]c(C)c1C(=O)CSc1ncccn1	CYP2C19 inh 59
COC(=O)Nc1cccn(Cc2c(Cl)cccc2Cl)c1=O	CYP2C9 activ 2.5, CYP2C19 inh 87
CCCSc1nc2c(=O)[nH][nH]c(=O)c2n1Cc1ccccc1	none (no result: CYP2C19 act, CYP2C9 inh, CYP2C9 activ, CYP2C19 inh)
O=C1CCCC2=C1C(c1ccsc1)CC(=O)N2c1nnc(SCc2ccccc2)s1 (stereo not given)	Cav32 inh -5.5
O=C(CN1C(=O)C2(OCCO2)c2ccccc21)c1ccc(Br)cc1	Cav32 inh -5.5
COC(=O)[C@@H]1C[C@@]2(O)[C@@H](O)[C@@H](O)[C@@H](O)C[C@H]2N1C/C=C/c1ccccc1	none (no result: CYP2C19 act, CYP2C9 inh, CYP2C9 activ, CYP2C19 inh)
CCOc1cc(S(=O)(=O)Nc2ccccc2CC)ccc1Cl	CYP2C19 inh 81.7, Cav32 inh -5.76
O=C(/C=C/c1ccccc1)N/C(=C/c1ccccc1)C(=O)N1CCCCC1	Cav32 inh -5.6
C=CCn1c(COc2ccc(Cl)cc2)nnc1SCc1ccc(C#N)cc1	Cav32 inh -7.7
COC(/C=C/Nc1ccc(C)c(C)c1)=C(C#N)C#N	none
Cn1c(C(=O)N2CCCC2)cc2c(=O)n(C)c3ccccc3c21	none
COCCNC(=O)CSc1nc(-c2ccccc2)cs1	none
CCOC(=O)N1CCC(N2Cc3cccc(C(=O)Nc4ccc(OC)c(OC)c4)c3C2=O)CC1	CYP2C9 inh 95, CYP2C19 inh 70
Cc1ccc(NC(=O)/C(=C\c2cccc([N+](=O)[O-])c2)NC(=O)c2cccs2)cc1	none (no result: Cav32 inh)
CCSC1=C(C#N)C(c2ccccc2OC)CC(=O)N1 (stereo not given)	none (no result: CYP2C19 act, CYP2C9 inh, CYP2C9 activ, CYP2C19 inh)
CC(C)Cn1cc(C(=O)NC2CCN(Cc3ccccc3)CC2)c2c3ccccc3n(C)c2c1=O	CYP2C19 inh 57 (no result: Cav32 inh)
O=C(CN(CCc1ccccc1)C(=O)CN1C(=O)COc2ccccc21)NCc1ccco1	none
CC1CCCCC1NC(=O)C(Cc1ccccc1)NS(=O)(=O)c1cccs1 (stereo not given)	CYP2C9 inh 73.4, CYP2C19 inh 83.6
CCOc1ccccc1NC(=S)NCc1ccco1	CYP2C19 inh 87
CC(C)(C)NC(=O)Cn1c(-c2nonc2N)nc2ccccc21	CYP2C9 inh 76, CYP2C19 inh 62
O=C(Cn1cncn1)NCc1cccc2ccccc12	none
COc1cc(/C=C/C(=O)NCc2cccnc2)cc(OC)c1OC	none
O=C1c2ccccc2C(=O)N1CCCc1nc2ccccc2c(=O)n1-c1cccnc1	CYP2C9 inh 63
O=C(Nc1cccn2ncnc12)c1ccc(Cl)cc1Cl	none
CN(C)S(=O)(=O)N1CCc2ccccc21	CYP2C9 activ 2.3
Cc1onc(-c2ccccc2Cl)c1C(=O)N(Cc1nc(-c2ccccc2)no1)C1CCCCC1	CYP2C9 inh 86, CYP2C19 inh 95
COc1ccc(C(=O)Nc2ccc(S(=O)(=O)N3CCc4ccccc43)cc2)cc1	none (no result: CYP2C19 act, CYP2C9 inh, CYP2C9 activ, CYP2C19 inh)
O=C(COC(=O)CC1CCCC1)Nc1cc2c(cc1Cl)C(=O)c1ccccc1C2=O	CYP2C19 inh 61
CCOC(=O)N1CCN(c2nc(-c3ccc(F)cc3)cs2)CC1	none
C=CCSc1nnc2c(n1)OC=Nc1ccc(Br)cc1-2	CYP2C9 inh 60, CYP2C19 inh 53
O=C(CCCn1c(=O)c2sccc2n(CC(=O)OCc2ccccc2)c1=O)NCc1ccco1	CYP2C19 inh 51
COc1ccc(Br)cc1CNC(=O)C1CCN(S(=O)(=O)N2CCCCC2)CC1	CYP2C9 activ 2.2
CC(=O)c1sc2nc(-c3cccs3)cc(C(F)(F)F)c2c1N	CYP2C9 inh 67.2, CYP2C19 inh 57.6
CCCC(=O)N(c1ccc(OCC)cc1)C1C=CS(=O)(=O)C1 (stereo not given)	CYP2C19 inh 63.2
C/C(N)=C(/C#N)C(=O)CSc1nnc(COc2cc(C)ccc2C)o1	none
